Drawing on PubChem BioAssay, this text covers z-score and composite z-score for four compounds.

The nature of assay [1]: optical density shifts of acrAB sulA E. coli – strain DRC41, OD650, 48 h, E. coli filamentation inducer project, primary screen (AID 1152).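 Further: E. coli MC1000 strain DRC41 lacking acrAB efflux pump and sulA.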 Conditions: higher = more signal, called active from +8 up or from −8 down.
A short description of assay [2]: probe aLefty1 binding on compound microarray – biochemical, small-molecule microarray, 635/667 nm fluorescence, primary screen (AID 1153).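 Further: score merges spot fluorescence with signal-to-noise ratio from the scanned slide images.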 Conditions: higher = more signal.
The nature of assay [3]: plasmodial surface anion channel blockers, osmotic lysis – cell-based, P. falciparum Indochina, OD700, 1 h, primary screen (AID 1154). The following applies: P. falciparum Indochina infected RBC osmotic lysis, higher = more signal, called active from +8 up or from −8 down.
The nature of assay [4]: plasmodial surface anion channel blockers, osmotic lysis – cell-based, P. falciparum Indochina, OD700, 2 h, primary screen (AID 1155).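 Further: lysis reports solute entry through the parasite surface anion channel PSAC.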 Conditions: P. falciparum Indochina infected erythrocytes, higher = more signal, called active from +8 up or from −8 down.
A short description of assay [5]: changes in parasitized red cell lysis, either direction – P. falciparum Indochina, OD700, 3 h, PSAC antagonist project, primary screen (AID 1156). The following applies: P. falciparum-infected erythrocytes, osmotic lysis, higher = more signal, called active from +8 up or from −8 down.
The nature of assay [6]: plasmodial surface anion channel blockers, osmotic lysis – cell-based, P. falciparum Indochina, OD700, 18 h, primary screen (AID 1157). Conditions: P. falciparum Indochina infected erythrocytes, osmotic lysis OD700, 18 h; higher = more signal, called active from +8 up or from −8 down.
Assay [7] in a line: S6 kinase pathway phospho-S6 level changes – cell-based, A549, cytoblot, luminescence, serum-stimulated, primary screen (AID 1158).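 Further: serum-stimulated A549 lung adenocarcinoma cells; signal is phosphorylated S6 detected by cytoblot immunostaining with HRP secondary.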 Conditions: 5 h, higher = more signal.
Assay [8] concerns the target NADPH oxidase 2 (Homo sapiens) (UniProt P04839). Briefly: compounds shifting NOX2 Amplex Red fluorescence – cell-based, HEK293-NOX2, PMA-stimulated, NOX inhibitor project, primary screen (AID 1159). Further: test concentration not given here. The following applies: 45 min, higher = more signal, called active from +8 up or from −8 down.
The target of assay [9] is NADPH oxidase 4 (Homo sapiens) (UniProt Q9NPH5). Put plainly: compounds shifting NOX4 Amplex Red fluorescence – cell-based, HEK293-NOX4, tetracycline-induced, NOX inhibitor project, primary screen (AID 1160). Conditions: HEK293-NOX4, Amplex Red H2O2 fluorescence, 45 min; higher = more signal, called active from +8 up or from −8 down.
NADPH oxidase 4 (Homo sapiens), sequence (Q9NPH5 whole entry, looked up): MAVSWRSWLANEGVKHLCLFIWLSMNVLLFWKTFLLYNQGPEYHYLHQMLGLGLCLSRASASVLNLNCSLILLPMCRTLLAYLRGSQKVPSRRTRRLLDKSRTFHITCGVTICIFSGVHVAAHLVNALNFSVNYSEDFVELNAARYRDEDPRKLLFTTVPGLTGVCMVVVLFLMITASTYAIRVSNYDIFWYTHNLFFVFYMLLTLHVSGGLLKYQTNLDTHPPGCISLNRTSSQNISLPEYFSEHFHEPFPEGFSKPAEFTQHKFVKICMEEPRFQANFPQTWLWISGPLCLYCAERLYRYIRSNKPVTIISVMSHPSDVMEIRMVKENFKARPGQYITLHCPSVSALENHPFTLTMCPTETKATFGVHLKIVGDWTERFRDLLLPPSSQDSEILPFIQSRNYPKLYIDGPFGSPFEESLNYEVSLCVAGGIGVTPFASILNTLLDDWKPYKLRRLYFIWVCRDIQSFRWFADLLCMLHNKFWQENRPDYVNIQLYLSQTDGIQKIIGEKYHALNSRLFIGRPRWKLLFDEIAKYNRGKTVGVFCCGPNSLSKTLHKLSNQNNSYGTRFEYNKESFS
In assay [10] the target is NADPH oxidase 5 (Homo sapiens) (UniProt Q96PH1). Briefly: compounds shifting NOX5 Amplex Red fluorescence – cell-based, HEK293-NOX5, NOX inhibitor project, primary screen (AID 1161). Conditions: HEK293-NOX5, ionomycin, 45 min, higher = more signal.
NADPH oxidase 5 (Homo sapiens), sequence (Q96PH1 whole entry, looked up): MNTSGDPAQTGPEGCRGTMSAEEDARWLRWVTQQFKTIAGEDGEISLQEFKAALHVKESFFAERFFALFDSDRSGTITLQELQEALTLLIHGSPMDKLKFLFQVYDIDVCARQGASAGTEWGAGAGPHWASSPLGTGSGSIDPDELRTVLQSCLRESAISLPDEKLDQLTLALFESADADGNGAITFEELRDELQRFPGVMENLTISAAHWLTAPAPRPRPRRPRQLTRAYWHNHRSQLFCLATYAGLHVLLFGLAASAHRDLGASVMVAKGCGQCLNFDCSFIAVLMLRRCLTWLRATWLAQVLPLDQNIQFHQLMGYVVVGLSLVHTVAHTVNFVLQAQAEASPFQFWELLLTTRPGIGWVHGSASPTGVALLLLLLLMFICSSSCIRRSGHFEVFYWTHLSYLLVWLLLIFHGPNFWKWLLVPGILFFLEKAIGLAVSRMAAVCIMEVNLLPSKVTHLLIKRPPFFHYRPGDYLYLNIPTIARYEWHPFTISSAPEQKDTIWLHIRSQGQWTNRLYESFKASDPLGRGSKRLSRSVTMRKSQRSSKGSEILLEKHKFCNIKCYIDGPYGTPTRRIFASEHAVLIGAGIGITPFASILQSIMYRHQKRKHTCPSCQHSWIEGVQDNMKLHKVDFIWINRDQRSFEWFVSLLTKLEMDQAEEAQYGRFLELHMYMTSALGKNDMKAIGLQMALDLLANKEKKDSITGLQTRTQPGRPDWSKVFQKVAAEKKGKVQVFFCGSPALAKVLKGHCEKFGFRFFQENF
Assay [11] can be described thus: compound effects on lung adenocarcinoma cell viability – A549, calcein-AM fluorescence, 48 h, basal, profiling panel (AID 1162). Further: test concentration not given here. Conditions: higher = more signal.
Assay [12] can be described thus: compound effects on differentiated 3T3-L1 adipocyte viability – cell-based, 3T3-L1 adipocytes, calcein-AM fluorescence, 48 h, basal, profiling panel (AID 1163). Further: test concentration not given here. The following applies: 3T3-L1 adipocytes viability, higher = more signal.
Assay [13] in a line: compound effects on hepatocellular carcinoma cell viability – HepG2, calcein-AM fluorescence, 48 h, basal, profiling panel (AID 1164). Further: test concentration not given here. Conditions: higher = more signal.
A short description of assay [14]: compound effects on multiple myeloma cell viability – MM1S, calcein-AM fluorescence, 48 h, basal, profiling panel (AID 1165). Further: test concentration not given here. Conditions: higher = more signal.
Assay [15] in a line: calcein-AM signal in unstimulated myeloma cells – cell-based, calcein-AM fluorescence, 48 h, PK04 Diversity Set, profiling panel (AID 1166).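 Further: cells grown under basal conditions without added stimulus; test concentration not given here.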 The following applies: RPMI8226 myeloma viability, higher = more signal.
The nature of assay [16]: JC-1 mitochondrial signal, unstimulated HepG2 cells – cell-based, JC-1 fluorescence, 24 h, 100 nL compound, profiling panel (AID 1167). Further: test concentration not given here. The following applies: HepG2 mitochondrial potential, higher = more signal.
Assay [17] is described as follows: JC-1 mitochondrial signal, unstimulated adipocytes – cell-based, JC-1 fluorescence, 3T3-L1 adipocytes, 24 h, 100 nL compound, profiling panel (AID 1168). Further: test concentration not given here. The following applies: JC-1 mitochondrial fluorescence, higher = more signal, called active from +8 up or from −8 down.
Assay [18] can be described thus: JC-1 mitochondrial signal, unstimulated myeloma cells – cell-based, JC-1 fluorescence, RPMI8226, 24 h, 100 nL compound, profiling panel (AID 1169). Further: test concentration not given here. The following applies: JC-1 mitochondrial potential fluorescence, higher = more signal.
The nature of assay [19]: JC-1 mitochondrial signal, unstimulated MM1S myeloma – cell-based, JC-1 fluorescence, 24 h, 100 nL compound, profiling panel (AID 1170). Further: test concentration not given here. Conditions: MM1S mitochondrial potential, higher = more signal.
Assay [20] in a line: resazurin metabolic signal in A549 cells – cell-based, resazurin fluorescence, 24 h, PK04 Diversity Set, profiling panel (AID 1171). Further: test concentration not given here. The following applies: A549 viability, higher = more signal, called active from +8 up or from −8 down.

SMILES strings stand for the structures. Active and inactive are the calls of the source.

NADPH oxidase 2 (Homo sapiens), sequence (P04839 whole entry, looked up): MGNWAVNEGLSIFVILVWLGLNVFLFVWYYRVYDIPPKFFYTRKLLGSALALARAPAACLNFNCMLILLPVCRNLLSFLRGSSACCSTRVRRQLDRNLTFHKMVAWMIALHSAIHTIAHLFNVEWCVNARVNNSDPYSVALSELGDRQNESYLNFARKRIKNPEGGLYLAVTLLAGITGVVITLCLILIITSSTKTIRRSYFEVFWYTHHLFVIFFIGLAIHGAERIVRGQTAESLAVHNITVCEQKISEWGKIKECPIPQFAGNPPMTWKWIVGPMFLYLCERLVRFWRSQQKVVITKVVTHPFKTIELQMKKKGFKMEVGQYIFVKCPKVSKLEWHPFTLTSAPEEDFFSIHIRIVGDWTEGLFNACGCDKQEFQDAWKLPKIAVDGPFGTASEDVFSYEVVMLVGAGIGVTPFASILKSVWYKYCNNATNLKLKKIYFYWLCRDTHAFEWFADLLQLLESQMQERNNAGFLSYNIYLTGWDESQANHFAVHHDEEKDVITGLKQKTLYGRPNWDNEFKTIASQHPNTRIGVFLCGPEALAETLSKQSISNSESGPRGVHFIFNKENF

With `CC[C@@H](c1ccccc1)n1c(=O)n2n(c1=O)[C@H]1[C@H](O)[C@@H]3O[C@@H]3C(=NOC[C@@H](O)COCc3ccco3)[C@H]1CC2`, the z-score was -0.389 (inactive) in [1]; 1.34 (inactive) in assay [3]; -0.339 (inactive) in assay [4]; -0.18 (inactive) in assay [5]; -0.381 (inactive) in assay [6]; 0.225 in [7]. The z-score in assay [8] is -0.892 (inactive); in assay [9], 0.796 (inactive); in [10] it was 1.36; in assay [11], -0.335; in assay [12], -0.193; in assay [13] it was -0.378. For the same compound, the z-score is -0.0533 in assay [14]; -0.736 in assay [15]; -1.44 in assay [16]; -0.368 (inactive) in assay [17]; -0.465 in assay [18]; 0.432 in assay [19]. In addition, the z-score in assay [20] is 0.0367 (inactive). This compound yielded a composite z-score in assay [2] of -0.89.

As for `COc1ccc(COC(=O)NN=C2C[C@@H](O)[C@@H](O)[C@@H]3[C@@H]4C(=O)N(c5ccc(F)cc5F)C(=O)[C@@H]4CC[C@H]23)cc1`, the z-score in [1] is -0.544 (inactive); in assay [3], 30.2 (active); in assay [4], 4.98 (inactive); in assay [5], 2.52 (inactive); in assay [6] it was 1.24 (inactive); in [7] it was -0.434. The z-score in assay [8] was -0.407 (inactive); in assay [9], -0.481 (inactive); in assay [10], -0.876; in assay [11], 0.0819; in assay [12], 0.232; in assay [13] it was -1.01. Further, the z-score in [14] is 0.698; in assay [15], -0.887; in assay [16], 0.361; in [17], -0.982 (inactive); in assay [18] it was -0.112; in [19] it was -1.07. Besides, in assay [20], the z-score is 0.764 (inactive). The composite z-score in assay [2] came to 0.545.

Turning to `COc1cccc([C@H]2Oc3ccc(OC)cc3C(=NO[C@@H]3O[C@H](COC(C)=O)[C@@H](OC(C)=O)[C@H](OC(C)=O)[C@H]3OC(C)=O)[C@@H]2O)c1`, the z-score in assay [1] was -1.34 (inactive); in [3], 0.158 (inactive); in assay [4], -0.0728 (inactive); in assay [5] it was -0.362 (inactive); in assay [6], 0.146 (inactive); in assay [7], -1.09. Besides, the z-score in assay [8] was 0.484 (inactive); in [9], 0.905 (inactive); in [10] it was 0.486; in [11], 0.679; in assay [12], -0.375; in assay [13], -0.104. Besides, the z-score in assay [14] is -0.525; in assay [15] it was -0.476; in [16] it was -0.515; in assay [17], -3.37 (inactive); in assay [18], -0.0523; in assay [19], 0.0745. Besides, the z-score in assay [20] is -0.416 (inactive). The same compound came in with a composite z-score in [2] of -0.191.

As to `COC(=O)[C@H]1[C@@H](O)[C@@]2(O)c3ccccc3O[C@@]2(c2ccccc2)[C@@H]1c1ccccc1`, the z-score in assay [1] was -0.262 (inactive); in assay [3], 0.249 (inactive); in assay [4], 0.454 (inactive); in assay [5], 0.296 (inactive); in [6] it was 0.148 (inactive); in assay [7], 0.0192. The z-score in [8] is -0.481 (inactive); in assay [9] it was 0.526 (inactive); in [10] it was 0.152; in [11], -0.895; in assay [12] it was -0.535; in assay [13] it was -2.85. Also, the z-score was -2.81 in assay [14]; -3.1 in [15]; -1.85 in [16]; -0.144 (inactive) in assay [17]; -0.231 in [18]; -0.341 in assay [19]. In addition, in assay [20], the z-score is -0.146 (inactive). This compound showed a composite z-score in assay [2] of -0.193.
